Assay outcomes (PubChem)
Only some compounds are listed: those with a hit (about 27% of all), similar ones and a draw of the others.
CYP2C19 inh: human CYP2C19 inhibition | P33261 | CYP2C19 Supersomes, luciferin-H EGE luminescence, 30 min | inhibition, % at 5 µM | 96,000 compounds, 21% hits | AID 778;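 active = CYP2C19 inhibition above a set limit at 5 µM in the primary screen, cut at about 50% in these data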;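 also: plate controls were negative control wells for no effect and 2.5 mM tranylcypromine positive control for full effect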
Target sequence (P33261 whole entry, looked up): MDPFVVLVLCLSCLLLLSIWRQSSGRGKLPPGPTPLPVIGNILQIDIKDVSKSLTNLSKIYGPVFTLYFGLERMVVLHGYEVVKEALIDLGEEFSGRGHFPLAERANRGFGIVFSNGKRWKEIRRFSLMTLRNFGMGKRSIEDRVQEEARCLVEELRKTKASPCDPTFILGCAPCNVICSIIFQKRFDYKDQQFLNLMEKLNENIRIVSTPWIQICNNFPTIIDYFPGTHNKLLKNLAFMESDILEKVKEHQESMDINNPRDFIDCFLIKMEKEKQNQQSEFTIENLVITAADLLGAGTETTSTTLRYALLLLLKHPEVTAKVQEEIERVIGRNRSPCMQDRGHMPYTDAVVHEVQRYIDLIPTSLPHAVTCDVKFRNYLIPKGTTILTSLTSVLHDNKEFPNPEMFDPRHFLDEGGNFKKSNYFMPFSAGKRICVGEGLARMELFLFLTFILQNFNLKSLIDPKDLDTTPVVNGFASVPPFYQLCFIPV
CYP2C9 act: increases human cytochrome P450 2C9 activity. P11712. 96,000 compounds, 1.4% hits. activation factor at 5 µM. recombinant CYP2C9, luciferin-H conversion, luminescence; hits give high values; factor 1 = untreated enzyme, 0 = blocked;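 active = activation factor of 2 or more for CYP2C9 at a 5 µM dose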;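 also: 0 = sulfaphenazole-blocked wells and 1 = vehicle-only wells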
Cav32 inh: human Cav3.2 channel inhibition, primary screen; Cav3.2-expressing cells, Fluo-4 calcium fluorescence FDSS; hits give low values; 100,000 compounds, 4% hits; O95180; B-score at 10 µM;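 active = single-dose well whose peak fluorescence ratio is a statistical outlier from its plate by either plate-standardised score or position-corrected B-score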
CYP2C19 act: activators of human cytochrome P450 2C19. P33261. recombinant CYP2C19, luciferin-H EGE luminescence; hits give high values; 0 = fully inhibited enzyme, 1 = untreated enzyme. activation factor at 5 µM. 96,000 tested, under 10 active. AID 1025;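 active = activation factor of at least 2 at 5 µM in the primary screen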;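 also: 0 = wells with 2.5 mM tranylcypromine and 1 = vehicle-only wells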
CYP2C9 inh: blocks human cytochrome P450 2C9 | P11712 | CYP2C9 Supersomes, luciferin-H conversion, luminescence | inhibition, % at 5 µM | 96,000 compounds, 20% hits | AID 777;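 active = blocking of liver enzyme CYP2C9 beyond about 50% at 5 µM, limit read from the data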
* hit, by the source's call; . = no result shown.

SMILES | CYP2C19 inh | CYP2C9 act | Cav32 inh | CYP2C19 act | CYP2C9 inh
Cc1cccc(-n2c(O)c(C=Nc3c(C)n(C)n(-c4ccccc4)c3=O)c3ccccc3c2=O)n1 | 16 | 0.6 | -1.6 | 0.8 | 36
O=C(CN(Cc1ccccc1)C(=O)CCC(=O)Nc1nccs1)NCc1ccco1 | 61* | 0.7 | . | 0.4 | 26
O=C(NNC(=S)Nc1cccc2ccccc12)c1cccc(Br)c1 | 91* | 0 | -3.5 | 0.1 | 96*
Cc1ccc(CSc2sc(C(=O)c3ccccc3)c(N)c2C#N)cc1 | 31 | 0.4 | . | 0.7 | 61*
COc1ccc(OC)c(-c2nnc(-c3ccc(C)o3)o2)c1 | 44 | 1 | -0.0047 | 0.6 | 1
COc1ccc(NC(=O)C(NS(=O)(=O)c2ccc3c(c2)CCCN3C(C)=O)C(C)C)c(OC)c1 (stereo unspecified) | 12 | 0.4 | 0.95 | 0.9 | 64*
COc1cccc(OCCc2c(C)n[nH]c2C)c1 | 19 | 1 | -0.14 | 0.8 | -3
Cn1cnnc1SCC(=O)Nc1ccc(S(=O)(=O)N2CCCC2)cc1 | -8 | 0.9 | 0.77 | 1.1 | 12
COc1cccc(Nc2nnc(SCc3cc([N+](=O)[O-])cc4c3OCOC4)s2)c1 | 82* | 0.9 | . | 0.2 | 12
Cc1nc(SCC(=O)NC(C)c2ccccc2)c2oc3ccccc3c2n1 (stereo unspecified) | 64* | 0.2 | -0.19 | 0.4 | 80*
Cc1ccc(-n2nnnc2-c2cnn(-c3ccc(F)cc3)c2C(F)(F)F)cc1 | . | . | -0.065 | . | .
CCOC(=O)C1/C(=N\O)CC(C)(O)C(C(=O)OCC)C1c1ccc(N(C)C)cc1 (stereo unspecified) | 84* | 0.8 | 0.024 | 0.2 | 21
CS(=O)(=O)Nc1cccc2cccnc12 | 5 | 2.4* | 0.17 | 1 | -136
COC(=O)c1cc(OC)c(OC)cc1NC(=O)Nc1ccc(OC)cc1OC | 68* | 0.2 | 0.61 | 0.3 | 84*
Cc1ccc(Nc2[nH]c(=O)c3ccccc3c2C(=O)c2ccccc2)cc1 | . | . | 0.41 | . | .
COc1ccc(S(=O)(=O)N2CCC(C(=O)NCC3CCCO3)CC2)cc1 (stereo unspecified) | -4 | 1 | 0.29 | 1 | -2
Cc1nc(Nc2ccc3c(c2)OCO3)c2oc3ccccc3c2n1 | 55* | 0.3 | -1.7 | 0.5 | 66*
COc1ccc(C2c3cc(OC)c(OC)cc3CCN2C2CC(=O)N(c3ccccc3)C2=O)cc1OC (stereo unspecified) | 16 | 0.5 | 1.1 | 0.8 | 50
Cc1[nH]n(-c2ccccc2)c(=O)c1/C=N/Nc1nncc(-c2ccccc2)n1 | 59* | 0.2 | -1.6 | 0.4 | 82*
Cc1cc(=O)oc(C)c1C(=O)N1CCN(Cc2ccc3c(c2)OCO3)CC1 | 0 | 0.9 | 0.59 | 1 | 5
CC(C)(C)C(=O)NC(=S)Nc1ccccc1C(=O)Nc1ccccc1 | 18 | 1 | 0.071 | 0.8 | -4
Cc1ccc(S(=O)(=O)C(C#N)c2nc3ccccc3nc2N2CCCCC2)cc1 (stereo unspecified) | 17 | 0.9 | . | 0.8 | 7
Cc1cc(C)c(C)c(OCCCn2ccnc2)c1 | 100* | 0 | 0.27 | 0 | 95*
Cn1ccnc1SCC(=O)Nc1ccc2ccccc2c1 | 93* | 0.8 | 0.39 | 0.1 | 19
C=C1CCN(C(C(=O)OC)C(C)C)S(=O)(=O)c2ccccc21 (stereo unspecified) | . | . | 0.23 | . | .
SMILES | CYP2C19 inh | CYP2C9 act | Cav32 inh | CYP2C19 act | CYP2C9 inh
COc1ccccc1C(=O)Oc1ccc(C(C)C)cc1 | 32 | 1 | -1.2 | 0.7 | 0
CCOC(=O)N1CCC(NC(=O)c2cn(-c3ccc(OC)cc3)c(=O)c3ccccc23)CC1 | 91* | 0.1 | 0.85 | 0.1 | 90*
COc1cccc(C2=NOC(C(=O)NCCN3CCOCC3)C2)c1 (stereo unspecified) | -6 | 1 | 0.19 | 1.1 | 3
O=C(COC(=O)C1CCCCC1C(=O)N1CCc2ccccc21)NCc1ccco1 (stereo unspecified) | 87* | 0.3 | -0.59 | 0.1 | 71*
Cc1nc(CC(=O)O)c(-c2ccccc2)s1 | -3 | 1 | 0.059 | 1 | 4
CCOC(=O)N1N=C(c2ccccc2)CC1(O)C(F)(F)F (stereo unspecified) | 23 | 0.8 | . | 0.8 | 19
O=C(CCCSc1nc2ccccc2[nH]1)Nc1nnc(-c2ccccc2)o1 | 42 | 0.5 | . | 0.6 | 52*
O=C(Cn1nnc(-c2ccccc2Cl)n1)N1CCN(S(=O)(=O)c2ccc(Cl)cc2)CC1 | 12 | 0.9 | -2.4 | 0.9 | 11
COc1ccccc1CNS(=O)(=O)c1c(C)noc1C | 43 | 0.8 | 0.26 | 0.6 | 23
CCn1nc(C)c(NC(=O)c2cc(Br)ccc2Cl)c1C | -5 | 1.2 | 1.3 | 1.1 | -20
Clc1ccc(OCCCc2nc(-c3ccncc3)no2)c(Cl)c1 | 87* | 0.2 | -1.3 | 0.1 | 84*
CCC(C(=O)NC1CCCC1)N(C(=O)Cn1nnc(-c2ccc(C)cc2)n1)C1CCCC1 (stereo unspecified) | . | . | -6.5* | . | .
Cc1cc(C)c(C#N)c(SCC(=O)CC(=O)OC(C)C)n1 | 91* | 0.5 | 0.14 | 0.1 | 53*
COC(=O)C1=C(Nc2ccc(C)cc2)C=C(C)C(C(=O)OC)C1c1ccc(OC)cc1 (stereo unspecified) | . | . | -4.1* | . | .
CCCC(=O)NC(=S)Nc1cccc(NC(=O)c2ccc(Cl)cc2Cl)c1 | -19 | 1.2 | -0.69 | 1.2 | -17
CCCc1cc(=O)[nH]c(/N=C(\N)Nc2ccccc2)n1 | 0 | 0.9 | 0.032 | 1 | 9
CCOC(=O)C1CCCN(C(=O)c2cnn3c(C(F)(F)F)cc(-c4ccccc4)nc23)C1 (stereo unspecified) | 21 | 0.5 | -2 | 0.8 | 46
O=C(CCS(=O)(=O)c1cccc2nsnc12)NC1CCCCC1 | 25 | 1.2 | 0.85 | 0.8 | -18
COc1ccc2c(c1)[nH]c1c(=O)n(CCN(C)C)cnc12 | 4 | 0.7 | 1.1 | 1 | 28
Cc1cc(-n2c(C)cc(C(=O)CSc3ccc4c(c3)OCCO4)c2C)no1 | 89* | 0.7 | -3.6 | 0.1 | 31
COc1cccc(-c2nc(=S)c3c(n2CCCO)CCCC3)c1 | -3 | 1 | 0.62 | 1 | -1
O=C(Nc1ccc2nsnc2c1)NC1CCCCC1 | 20 | 0.9 | . | 0.8 | 14
CCOc1ccccc1C(=O)N1CCN(c2cccc(Cl)c2)CC1 | 67* | 0.3 | -0.78 | 0.3 | 70*
CC1=C(C(=O)Nc2ccccc2)C(c2cccnc2)n2nc(-c3cccnc3)nc2N1 (stereo unspecified) | 26 | 0.3 | 0.51 | 0.7 | 75*
NC(=O)C1CCN(S(=O)(=O)c2cccc(S(=O)(=O)N3CCCCC3)c2)CC1 | 14 | 0.6 | 1.2 | 0.9 | 36
SMILES | CYP2C19 inh | CYP2C9 act | Cav32 inh | CYP2C19 act | CYP2C9 inh
Brc1ccccc1OCCOCCOc1cccc2cccnc12 | . | . | -4.7* | . | .
O=C(NCc1nc2ccccc2[nH]1)c1ccc(Cl)c(S(=O)(=O)N2CCCC2)c1 | 65* | 0.5 | -2.9 | 0.3 | 45
C=CCOc1ccc(CNn2c(C)n[nH]c2=S)cc1OC | 61* | 0.9 | 0.37 | 0.4 | 10
COc1cccc(NC(=O)CSc2nnc(Cc3cccs3)n2-c2ccc(C)cc2)c1 | 45 | 0.3 | -3.2 | 0.5 | 65*
O=C(CCn1cccc1)NCc1ccccc1 | 9 | 1.1 | 0.015 | 0.9 | -7
Cc1ccc(NC(=S)NNC(=O)C2CC2c2ccc(C)cc2)cc1 (stereo unspecified) | . | . | -6.7* | . | .
CC1(C)Cc2c(C#N)c(NC3CCCCC3)nc(-c3ccco3)c2CO1 | 6 | 0.4 | -1.5 | 0.9 | 60*
